Experimental data taken from PubChem BioAssay (NCI).
About 83,000 compounds went through this panel and 20% of them were active in at least one assay; those are over-represented in the sample as a whole.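 Negative percent growth values reflect cell death: -40 means 40% of the cells present at the start died, and -100 means all died.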 Activity calls are given as the source filed them. Rule for the calls: active = growth percent below 10; inactive = the rest.

Key:
Experiment in all cases: NCI-60 one-dose screen, 48 h (100 = growth as untreated, 0 = no growth, -100 = all killed)
Details in all cases: 10 µM
NCI-H23 lung = test system: NCI-H23 lung
NCI-H226 lung = test system: NCI-H226 lung
NCI-H322M lung = test system: NCI-H322M lung
HOP-62 NSCLC = test system: HOP-62 NSCLC
NCI-H460 lung = test system: NCI-H460 lung
HOP-92 NSCLC = test system: HOP-92 NSCLC
NCI-H522 lung = test system: NCI-H522 lung
A549/ATCC NSCLC = test system: A549/ATCC NSCLC
786-0 renal = test system: 786-0 renal
COLO 205 colon = test system: COLO 205 colon

Measured: growth

FC(F)(F)c1ccc(-c2cnc(Cl)nc2NC2CCCCCC2)cc1
active: HOP-92 NSCLC -28.4% | NCI-H522 lung -6.08%
inactive: NCI-H23 lung 25.8% | NCI-H226 lung 42.1% | NCI-H322M lung 71.1% | HOP-62 NSCLC 33.4% | NCI-H460 lung 25.8% | A549/ATCC NSCLC 17.4% | 786-0 renal 40.1%

c1ccc(CNc2nc(Nc3ccc(-c4nc5ccccc5[nH]4)cc3)c3cn[nH]c3n2)cc1
active: HOP-62 NSCLC -17.4% | NCI-H460 lung 4.06% | NCI-H522 lung -45.7% | A549/ATCC NSCLC 4.29% | 786-0 renal -78.4%
inactive: NCI-H23 lung 14.5% | NCI-H226 lung 39.6% | NCI-H322M lung 28.6% | HOP-92 NSCLC 14.7%

O=c1[nH]c(=O)n(C2C[C@@H](O)[C@@H](CO)O2)cc1F (stereo partly drawn)
active: NCI-H460 lung 6.58% | 786-0 renal 8.75%
inactive: NCI-H23 lung 15.9% | NCI-H226 lung 50.4% | NCI-H322M lung 57.6% | HOP-62 NSCLC 27.7% | HOP-92 NSCLC 38.9% | NCI-H522 lung 20.1% | A549/ATCC NSCLC 22.2%

O=C(N/N=C\c1cc(Cl)ccc1O)c1ccncc1
inactive: NCI-H23 lung 46% | NCI-H226 lung 31.6% | NCI-H322M lung 59.5% | HOP-62 NSCLC 55.7% | NCI-H460 lung 25.3% | HOP-92 NSCLC 47.5% | NCI-H522 lung 11.7% | A549/ATCC NSCLC 79.8% | 786-0 renal 19.1%

CCN(CC)CC(O)CNc1ccnc2cc(Cl)c(Cl)cc12 (stereo not drawn)
inactive: NCI-H23 lung 102% | NCI-H226 lung 84.9% | NCI-H322M lung 92.1% | HOP-62 NSCLC 88.9% | NCI-H460 lung 100% | HOP-92 NSCLC 53.4% | NCI-H522 lung 94.1% | A549/ATCC NSCLC 101% | 786-0 renal 86.1%

N=C(N)c1ccc(-c2ccc(-c3ccccc3)s2)s1
inactive: NCI-H23 lung 54.6%
active: NCI-H226 lung -19.8% | NCI-H322M lung -86.2% | HOP-62 NSCLC -83.9% | NCI-H460 lung -70% | HOP-92 NSCLC -37.8% | NCI-H522 lung -69.4% | A549/ATCC NSCLC -60.8% | 786-0 renal -36.7%

CCOc1ccc2c(c1)CC[C@@H]1[C@@H]2CC[C@]2(C)[C@@H](O)[C@@H](O)C[C@@H]12
inactive: NCI-H23 lung 106% | NCI-H226 lung 85.7% | NCI-H322M lung 91.4% | HOP-62 NSCLC 114% | NCI-H460 lung 100% | HOP-92 NSCLC 122% | NCI-H522 lung 119% | A549/ATCC NSCLC 80.3% | 786-0 renal 101%

COc1cc(OC)cc(-c2n/c(=C\c3c(O)[nH]c4ccc(OC)cc34)cc3c2=Nc2ccccc2-3)c1
inactive: NCI-H23 lung 65.8% | NCI-H226 lung 92.4% | NCI-H322M lung 102% | HOP-62 NSCLC 99.1% | NCI-H460 lung 12.8% | HOP-92 NSCLC 68.6% | NCI-H522 lung 108% | A549/ATCC NSCLC 52.1% | 786-0 renal 75.9% | COLO 205 colon 86.5%

CCCCCCN=C(N)CCCCCCCCCCC(N)=NCCCCCC
inactive: NCI-H23 lung 27.8% | NCI-H226 lung 51.6% | NCI-H322M lung 62.4% | HOP-62 NSCLC 18.5% | NCI-H460 lung 13.4% | NCI-H522 lung 23.9% | A549/ATCC NSCLC 33.7% | 786-0 renal 37%
active: HOP-92 NSCLC 8.01% | COLO 205 colon -9.55%

O=C(C=P(c1ccccc1)(c1ccccc1)c1ccccc1)c1ccc(Br)cc1
inactive: NCI-H23 lung 85.8% | NCI-H226 lung 96.5% | NCI-H322M lung 78.6% | HOP-62 NSCLC 125% | NCI-H460 lung 93% | HOP-92 NSCLC 67.1% | NCI-H522 lung 59.5% | A549/ATCC NSCLC 72.4% | 786-0 renal 97.9% | COLO 205 colon 96%

N=C(N)c1ccc(-c2ccc(-c3cccs3)s2)nc1
inactive: NCI-H23 lung 71.2% | NCI-H226 lung 67.6% | HOP-62 NSCLC 66.5% | NCI-H522 lung 72.8% | 786-0 renal 56.2%
active: NCI-H322M lung -13.1% | NCI-H460 lung -22% | HOP-92 NSCLC -9.04% | A549/ATCC NSCLC 2.67% | COLO 205 colon -94%

C/C(=N\NC(=S)N1CCCC1)c1ccccn1
inactive: NCI-H23 lung 17% | HOP-92 NSCLC 48.5% | 786-0 renal 20%
active: NCI-H226 lung -7.28% | NCI-H322M lung 6.18% | HOP-62 NSCLC 10% | NCI-H460 lung 1.6% | NCI-H522 lung 5.12% | A549/ATCC NSCLC 0.905% | COLO 205 colon 5.14%

COc1ccc(COC(=O)CC(C)C)cc1
inactive: NCI-H23 lung 93.1% | NCI-H226 lung 95.1% | NCI-H322M lung 101% | HOP-62 NSCLC 106% | NCI-H460 lung 108% | HOP-92 NSCLC 99% | NCI-H522 lung 79.1% | A549/ATCC NSCLC 89.5% | 786-0 renal 94.4% | COLO 205 colon 109%

C=CCn1c(C)nc2cc(Nc3nc(Nc4ccc5nc(C)n(CC=C)c5c4)c4ccccc4n3)ccc21
active: NCI-H23 lung -69.2% | NCI-H226 lung -47.1% | NCI-H322M lung -92.2% | HOP-62 NSCLC -99.5% | NCI-H460 lung -84.2% | HOP-92 NSCLC -79% | NCI-H522 lung -94.8% | A549/ATCC NSCLC -67.1% | 786-0 renal -70.6% | COLO 205 colon -100%

COc1cc(-c2nc3cc(Cl)c(Cl)cc3[nH]2)ccc1OCC(=O)NN
inactive: NCI-H23 lung 92.8% | NCI-H226 lung 90.5% | NCI-H322M lung 79.1% | HOP-62 NSCLC 72% | NCI-H460 lung 84.8% | HOP-92 NSCLC 94% | NCI-H522 lung 67.5% | A549/ATCC NSCLC 71% | 786-0 renal 96.1% | COLO 205 colon 108%
